Measured values as given in PubChem BioAssay (EPA / NIEHS).
Several values for one entry are separate records, joined by “and”; a condition that tells them apart may be missing. Identical values can stand only once. Records with an inconclusive call do not appear. The source holds several records for some structures; these can differ, active in one and inactive in another. Activity calls are given as the source filed them. How the source made its calls, unless noted: active means hit-call score of the fitted dose curve at least 0.9, where 1 is the maximum; inactive means score below 0.9.

Legend:
[1] = read-out: NAD(P)H dehydrogenase [quinone] 1 (NQO1), NQO1 (gene 1728); assay: LTEA_HepaRG_NQO1: Life Technologies and Expression Analysis (LTEA) Assay for NAD(P)H dehydrogenase [quinone] 1 (NQO1) using HepaRG (AID 2283526); conditions: mRNA level, 48 h; actives raise or lower the signal
Outline: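 HepaRG, 48 h post-plating → serum-free induction medium → test chemical 48 h (duplicate, 100 uM top, half-log x8, 0.5% DMSO) → RNA isolation → qRT-PCR, ACTB/GAPDH/POLR2A normalization; bidirectional curve fit vs DMSO baseline.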

[2] = read-out: Nuclear factor erythroid 2-related factor 2 (Homo sapiens) (UniProt Q16236); assay: LTEA_HepaRG_NFE2L2: Life Technologies and Expression Analysis (LTEA) Assay for Nuclear factor erythroid 2-related factor 2 (NFE2L2) Transcription Factor using HepaRG (AID 2283527); conditions: mRNA level, 48 h; actives raise or lower the signal
Outline: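 Transcript level of NFE2L2 is the read-out, measured by microfluidic TaqMan qRT-PCR and normalized to three housekeeping genes. Human HepaRG cultures received test chemical for 48 h at up to 100 uM in half-log steps. Gain or loss of signal is fitted relative to 0.5% DMSO.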

[3] = read-out: succinate dehydrogenase complex iron sulfur subunit B (SDHB), SDHB (gene 6390); assay: LTEA_HepaRG_SDHB: Life Technologies and Expression Analysis (LTEA) Assay for succinate dehydrogenase complex iron sulfur subunit B (SDHB) using HepaRG (AID 2283528); conditions: mRNA level, 48 h; actives raise or lower the signal
Outline: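 Readout is SDHB transcript level by qRT-PCR, normalised to three housekeeping genes and fitted bidirectionally against 0.5% DMSO vehicle. Human HepaRG cells were treated for 48 h at up to 100 uM.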

[4] = read-out: Signal transducer and activator of transcription 3 (Homo sapiens) (UniProt P40763); assay: LTEA_HepaRG_STAT3: Life Technologies and Expression Analysis (LTEA) Assay for Signal transducer and activator of transcription (STAT3) using HepaRG (AID 2283529); conditions: mRNA level, 48 h; actives raise or lower the signal
Outline: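 Read-out is STAT3 mRNA level by qRT-PCR, normalized to three housekeeping genes, in human HepaRG liver cells treated for 48 h. Concentrations ran from 100 uM downward in half-log steps; curves were fitted for gain or loss relative to 0.5% DMSO.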

[5] = read-out: solute carrier (SLCO1B1), SLCO1B1 (gene 10599); assay: LTEA_HepaRG_SLCO1B1: Life Technologies and Expression Analysis (LTEA) Assay for solute carrier (SLCO1B1) using HepaRG (AID 2283530); conditions: mRNA level, 48 h; actives raise or lower the signal
Outline: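 Differentiated human HepaRG cells were exposed for 48 h in serum-free induction medium to eight half-log concentrations, top 100 uM, in 0.5% DMSO. SLCO1B1 mRNA was measured by qRT-PCR, normalized to ACTB, GAPDH and POLR2A, and fitted bidirectionally against DMSO.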

[6] = read-out: sulfotransferase 2A1 (SULT2A1), SULT2A1 (gene 6822); assay: LTEA_HepaRG_SULT2A1: Life Technologies and Expression Analysis (LTEA) Assay for sulfotransferase 2A1 (SULT2A1) using HepaRG (AID 2283531); conditions: mRNA level, 48 h; actives raise or lower the signal
Outline: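 HepaRG human liver cells, 48 h exposure in serum-free induction medium to 8 half-log concentrations topping at 100 µM (0.5% DMSO), duplicate wells. SULT2A1 mRNA measured by TaqMan qRT-PCR, normalized to ACTB/GAPDH/POLR2A; bidirectional fit against DMSO.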

[7] = read-out: Transforming Growth Factor (TGFA), TGFA (gene 7039); assay: LTEA_HepaRG_TGFA: Life Technologies and Expression Analysis (LTEA) Assay for Transforming Growth Factor (TGFA) using HepaRG (AID 2283532); conditions: mRNA level, 48 h; actives raise or lower the signal
Outline: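 HepaRG (human liver line), 48 h exposure, 8 conc. half-log down from 100 uM, 0.5% DMSO vehicle, duplicates; serum-free induction medium. TGFA mRNA by TaqMan qRT-PCR, ACTB/GAPDH/POLR2A normalization; gain/loss fit vs DMSO.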

[8] = read-out: Transforming Growth Factor (TGFB1), TGFB1 (gene 7040); assay: LTEA_HepaRG_TGFB1: Life Technologies and Expression Analysis (LTEA) Assay for Transforming Growth Factor (TGFB1) Transporter using HepaRG (AID 2283533); conditions: mRNA level, 48 h; actives raise or lower the signal
Outline: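 Differentiated HepaRG cells exposed 48 hr in serum-free induction medium to eight half-log concentrations up to 100 uM (0.5% DMSO), duplicate; TGFB1 mRNA by TaqMan qRT-PCR normalised to ACTB, GAPDH, POLR2A; bidirectional fit against DMSO.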

TIMP1, TIMP1 (gene 7076) = assay: LTEA_HepaRG_TIMP1: Life Technologies and Expression Analysis (LTEA) Assay for TIMP1 using HepaRG (AID 2283534); conditions: mRNA level, 48 h; actives raise or lower the signal;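 further: TaqMan qRT-PCR signal normalized to ACTB GAPDH and POLR2A housekeeping genes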
Outline: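 Differentiated HepaRG cells exposed 48 h in serum-free induction medium, duplicates, eight half-log concentrations from 100 uM in 0.5% DMSO. TIMP1 mRNA by qRT-PCR normalized to ACTB, GAPDH, POLR2A; bidirectional fitting against DMSO.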

[9] = read-out: Tumor necrosis factor receptor 1 (TNFRSF1A), TNFRSF1A (gene 7132); assay: LTEA_HepaRG_TNFRSF1A: Life Technologies and Expression Analysis (LTEA) Assay for Tumor necrosis factor receptor 1 (TNFRSF1A) using HepaRG (AID 2283535); conditions: mRNA level, 48 h; actives raise or lower the signal
Outline: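 Differentiated HepaRG cells in serum-free induction medium, exposed 48 h in duplicate to 8 half-log concentrations up to 100 uM in 0.5% DMSO. TNFRSF1A mRNA by Fluidigm TaqMan qRT-PCR, normalized to ACTB, GAPDH, POLR2A; bidirectional fit.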

[10] = read-out: Thyroid Hormone Responsive (THRSP), THRSP (gene 7069); assay: LTEA_HepaRG_THRSP: Life Technologies and Expression Analysis (LTEA) Assay for Thyroid Hormone Responsive (THRSP) using HepaRG (AID 2283536); conditions: mRNA level, 48 h; actives raise or lower the signal
Outline: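 mRNA induction or loss relative to 0.5% DMSO vehicle was fitted bidirectionally across an eight-point curve whose highest exposure was 100 uM. Human HepaRG liver cells received chemicals in duplicate over 48 h before RNA extraction.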

[11] = read-out: UDP glucuronosyltransferase (UGT1A1), UGT1A1 (gene 54658); assay: LTEA_HepaRG_UGT1A1: Life Technologies and Expression Analysis (LTEA) Assay for UDP glucuronosyltransferase (UGT1A1) using HepaRG (AID 2283538); conditions: mRNA level, 48 h; actives raise or lower the signal
Outline: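 Readout is UGT1A1 transcript level by qRT-PCR, normalized to three housekeeping genes, after 48 h chemical treatment of HepaRG cells. Concentrations ran from 100 uM down in half-log steps with 0.5% DMSO, and gain or loss relative to DMSO was fitted.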

[12] = read-out: UDP glucuronosyltransferase (UGT1A6), UGT1A6 (gene 54578); assay: LTEA_HepaRG_UGT1A6: Life Technologies and Expression Analysis (LTEA) Assay for UDP glucuronosyltransferase (UGT1A6) using HepaRG (AID 2283539); conditions: mRNA level, 48 h; actives raise or lower the signal
Outline: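 Differentiated HepaRG cells, ~100,000/well, were exposed for 48 h in serum-free induction medium with 0.5% DMSO to 8-point half-log series topping at 100 uM, in duplicate. mRNA measured by Fluidigm TaqMan qRT-PCR, normalized to ACTB, GAPDH and POLR2A.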

[13] = read-out: X-box binding protein 1 (XBP1), XBP1 (gene 7494); assay: LTEA_HepaRG_XBP1: Life Technologies and Expression Analysis (LTEA) Assay for X-box binding protein 1 (XBP1) using HepaRG (AID 2283540); conditions: mRNA level, 48 h; actives raise or lower the signal
Outline: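 Differentiated human HepaRG cells in serum-free induction medium exposed 48 h in duplicate to eight half-log concentrations up to 100 uM in 0.5% DMSO. XBP1 mRNA measured by Fluidigm TaqMan qRT-PCR, normalized to ACTB, GAPDH, POLR2A; bidirectional fitting against DMSO.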

[14] = LTEA_HepaRG_LDH_cytotoxicity: Cytotoxicity Assessment in the Life Technologies and Expression Analysis (LTEA) Assay (AID 2283563; active means hit-call score of the fitted dose curve at least 0.9, where 1 is the maximum;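 on AC50: LDH activity released into spent culture medium as a marker of cell death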)
Outline: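 Differentiated HepaRG cells in serum-free induction medium, exposed 48 h in duplicate to 8 half-log concentrations up to 100 uM in 0.5% DMSO. Cytotoxicity from LDH measured in spent medium, fit relative to DMSO.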

[15] = read-out: Cellular tumor antigen p53 (Homo sapiens) (UniProt P04637); assay: LTEA_HepaRG_TP53: Life Technologies and Expression Analysis (LTEA) Assay for Tumor Protein P53 (TP53) using HepaRG (AID 2283537); conditions: mRNA level, 48 h; actives raise or lower the signal
Outline: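 Read-out is TP53 transcript level by microfluidic qRT-PCR, normalised to three housekeeping genes and fitted bidirectionally against DMSO. Human HepaRG cells received compounds for 48 h, highest concentration 100 uM.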

[16] = ATG_XTT_Cytotoxicity: Cytotoxicity Assessment in the Attagene TRANS-FACTORIAL HepG2 Assay (AID 2283584; active means hit-call score of the fitted dose curve at least 0.9, where 1 is the maximum;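 on AC50: XTT signal for cell number as viability in transfected HepG2 cells; cells exposed to compound for 24 h before reading; active means loss of viability signal versus DMSO baseline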)
Outline: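 HepG2 cells transiently transfected with GAL4-UAS multiple reporter units, dosed 24 h; cytotoxicity read by XTT as loss of signal versus DMSO baseline.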

[17] = TOX21_p53_BLA_p2_viability: Viability Assessment in the Tox21 HCT-116 p53 Agonism Beta-lactamase Assay, Phase 2 (AID 2283591; active means hit-call score of the fitted dose curve at least 0.9, where 1 is the maximum;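 further: compound exposure lasted 16 h at 37 °C; actives lower the ATP signal meaning cytotoxicity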)
Outline: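 Cytotoxicity readout: CellTiter-Glo ATP luminescence, 30 min at room temperature, after the beta-lactamase read. Cells were HCT116 exposed 16 h at 37C to compounds pin-transferred at 217-fold dilution from DMSO stocks.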

[18] = biological target: Cellular tumor antigen p53 (Homo sapiens) (UniProt P04637); assay: TOX21_p53_BLA_p2_ratio: Tox21 HCT-116 p53 Agonism Beta-lactamase Assay, Ratio, Phase 2 (AID 2283592; active means hit-call score of the fitted dose curve at least 0.9, where 1 is the maximum)
Outline: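 HCT-116 cells with p53-responsive beta-lactamase reporter, 4000 cells/well, preincubated 5 h, then compound in DMSO (217-fold dilution) for 16 h at 37C. CCF4-AM substrate 2 h at room temperature; 460/530 nm emission ratio fitted upward versus DMSO.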

[19] = TOX21_p53_BLA_p3_viability: Viability Assessment in the Tox21 HCT-116 p53 Agonism Beta-lactamase Assay, Phase 3 (AID 2283593; active means hit-call score of the fitted dose curve at least 0.9, where 1 is the maximum;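 further: cells exposed to compound for 16 h before reading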)
Outline: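 Cellular ATP was quantified by CellTiter-Glo luminescence, read after 30 min at room temperature. Beforehand, HCT116 cells (4000/well) received compound 5 h post-seeding, 217-fold diluted from DMSO, then incubated 16 h at 37C.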

Measured: AC50

Sequence of Cellular tumor antigen p53 (Homo sapiens) (P04637 whole entry, looked up): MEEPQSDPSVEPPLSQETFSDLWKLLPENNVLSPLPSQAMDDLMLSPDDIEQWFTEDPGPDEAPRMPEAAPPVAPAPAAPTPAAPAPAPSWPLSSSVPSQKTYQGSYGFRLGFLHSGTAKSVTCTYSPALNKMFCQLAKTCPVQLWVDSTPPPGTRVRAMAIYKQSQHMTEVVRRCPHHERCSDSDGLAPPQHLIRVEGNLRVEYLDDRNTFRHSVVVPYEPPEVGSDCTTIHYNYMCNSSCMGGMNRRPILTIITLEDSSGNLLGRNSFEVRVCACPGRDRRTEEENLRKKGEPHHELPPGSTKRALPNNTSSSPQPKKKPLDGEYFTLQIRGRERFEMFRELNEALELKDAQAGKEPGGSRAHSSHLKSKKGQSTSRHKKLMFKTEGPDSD
Sequence of Nuclear factor erythroid 2-related factor 2 (Homo sapiens) (Q16236 whole entry, looked up): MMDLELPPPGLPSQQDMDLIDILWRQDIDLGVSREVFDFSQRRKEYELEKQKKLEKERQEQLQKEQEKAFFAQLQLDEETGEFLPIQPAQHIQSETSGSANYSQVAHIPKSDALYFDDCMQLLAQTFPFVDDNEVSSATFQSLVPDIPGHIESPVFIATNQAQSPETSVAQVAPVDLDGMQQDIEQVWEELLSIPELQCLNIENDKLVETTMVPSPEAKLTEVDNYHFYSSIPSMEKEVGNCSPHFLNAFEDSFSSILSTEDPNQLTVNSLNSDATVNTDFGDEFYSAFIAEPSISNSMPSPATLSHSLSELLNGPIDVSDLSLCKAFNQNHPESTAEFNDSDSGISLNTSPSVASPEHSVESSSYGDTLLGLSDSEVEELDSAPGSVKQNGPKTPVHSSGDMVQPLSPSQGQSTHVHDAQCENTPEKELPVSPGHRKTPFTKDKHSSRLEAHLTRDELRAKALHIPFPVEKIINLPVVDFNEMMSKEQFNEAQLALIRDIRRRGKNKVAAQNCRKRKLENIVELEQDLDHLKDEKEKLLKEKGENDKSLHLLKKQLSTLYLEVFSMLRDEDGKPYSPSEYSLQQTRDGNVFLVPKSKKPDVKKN
Sequence of Signal transducer and activator of transcription 3 (Homo sapiens) (P40763 whole entry, looked up): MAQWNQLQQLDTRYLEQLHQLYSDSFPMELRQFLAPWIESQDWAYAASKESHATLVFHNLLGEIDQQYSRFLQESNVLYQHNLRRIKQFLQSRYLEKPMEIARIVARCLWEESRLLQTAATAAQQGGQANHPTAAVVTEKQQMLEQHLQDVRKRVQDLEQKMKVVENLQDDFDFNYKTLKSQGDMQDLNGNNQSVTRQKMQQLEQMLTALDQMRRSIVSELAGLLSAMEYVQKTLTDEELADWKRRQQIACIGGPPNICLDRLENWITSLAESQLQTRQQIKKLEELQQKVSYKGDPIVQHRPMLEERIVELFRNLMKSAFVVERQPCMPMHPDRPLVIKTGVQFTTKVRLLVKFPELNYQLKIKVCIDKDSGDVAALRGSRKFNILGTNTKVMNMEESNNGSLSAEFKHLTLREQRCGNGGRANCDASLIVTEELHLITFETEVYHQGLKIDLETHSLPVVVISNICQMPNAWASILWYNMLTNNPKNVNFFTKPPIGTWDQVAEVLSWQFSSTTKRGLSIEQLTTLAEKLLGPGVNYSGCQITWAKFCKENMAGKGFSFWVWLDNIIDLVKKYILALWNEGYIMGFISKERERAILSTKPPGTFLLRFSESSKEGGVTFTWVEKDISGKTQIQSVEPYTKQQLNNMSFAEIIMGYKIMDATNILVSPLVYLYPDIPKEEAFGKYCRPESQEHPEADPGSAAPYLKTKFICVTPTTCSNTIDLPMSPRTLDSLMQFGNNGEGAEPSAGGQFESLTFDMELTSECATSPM

O=C(Nc1ccccc1)c1ccccc1I
inactive: [1] | [3] | [4] | [5] | [6] | [7] | TIMP1, TIMP1 (gene 7076) | [9] | [12]
active: [2] 77.6 µM | [8] 50 µM | [10] 27.1 µM | [11] 13.1 µM | [13] 13.2 µM | [14] 40.5 µM

CCCCCCCCCCCCCN1CC(C)OC(C)C1 (stereo unspecified)
inactive: [1] | [2] | [3] | [5] | [6] | [7] | [8] | TIMP1, TIMP1 (gene 7076) | [9] | [10] | [15] | [11] | [12] | [13] | [14]

CCCSC(=O)N(CCC)CCC
inactive: [1] | [2] | [3] | [5] | [6] | [7] | [8] | TIMP1, TIMP1 (gene 7076) | [9] | [10] | [15] | [11] | [12] | [13] | [14] | [16]

CCC[CH2][Sn]([Cl])([CH2]CCC)[CH2]CCC
active: [1] 15.8 µM | [3] 50 µM | [5] 2.3 µM | [6] 1.63 µM | [7] 50 µM | [9] 50 µM | [10] 2.84 µM | [15] 11.6 µM | [11] 3.12 µM | [12] 12.6 µM | [14] 2.98 µM | [16] 1.8 µM | [17] 1.22 µM and 1.04 µM | [18] 31.8 µM and 46 µM | [19] 921 nM and 958 nM
inactive: [2] | [8] | TIMP1, TIMP1 (gene 7076) | [13] | [16]
